Measured values as given in PubChem BioAssay (NCI).
About 83,000 compounds went through this panel and 20% of them were active in at least one assay; those are over-represented in the sample as a whole.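 Step 1: grow cells in 96-well plates. Step 2: add test compound at a single concentration. Step 3: incubate 48 h. Step 4: record percent growth.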 Unmarked numbers belong to inactive results. The source made the active and inactive calls. Rule for the calls: active = growth percent below 10; inactive = the rest.

Legend:
Test in all cases: NCI-60 one-dose screen, 48 h (100 = growth as untreated, 0 = no growth, -100 = all killed)
Conditions in all cases: 10 µM unless noted
NCI-H23 lung = test system: NCI-H23 lung
NCI-H226 lung = test system: NCI-H226 lung
NCI-H322M lung = test system: NCI-H322M lung
HOP-62 NSCLC = test system: HOP-62 NSCLC
NCI-H460 lung = test system: NCI-H460 lung
HOP-92 NSCLC = test system: HOP-92 NSCLC
NCI-H522 lung = test system: NCI-H522 lung
A549/ATCC NSCLC = test system: A549/ATCC NSCLC
786-0 renal = test system: 786-0 renal
COLO 205 colon = test system: COLO 205 colon

| Compound | growth (NCI-H23 lung) | growth (NCI-H226 lung) | growth (NCI-H322M lung) | growth (HOP-62 NSCLC) | growth (NCI-H460 lung) | growth (HOP-92 NSCLC) | growth (NCI-H522 lung) | growth (A549/ATCC NSCLC) | growth (786-0 renal) | growth (COLO 205 colon) |
| --- | --- | --- | --- | --- | --- | --- | --- | --- | --- | --- |
| CCCCCc1ccc(S(=O)(=O)Nc2ccc3nc(N)oc3c2)cc1 | 40.2% | 46.3% | 96.9% | 78.5% | 60.8% | 19.5% | 43.7% | 53.2% | 72.4% | 72.4% |
| Cc1ccc2nc(-c3ccc(C(=O)N/N=C/c4ccc([N+](=O)[O-])cc4)cc3)[nH]c2c1 | 101% | 104% | 104% | 108% | 102% | 91.9% | 95.1% | 106% | 97.6% | 108% |
| COC12C=C/C(=C(/C(=O)OCc3csc(SC)n3)C(=O)CCCCCCCCC3(OC)C=C/C(=C(/C(=O)OCc4cnc(SC)s4)C(=O)CCCCCCCC1)O3)O2 (stereo not given) | 15.7% | 12% | 46.5% | 58.7% | 27.2% | 78.2% | 24.2% | 39.8% | 35.1% | 25.5% |
| O=C(/C=C/c1ccccc1)N(C1CCCCC1)C1CCCCC1 | 74.3% | 84.7% | 105% | 131% | 86.8% | 84.3% | 70.9% | 73.8% | 82.2% | 99.9% |
| COc1ccc2c(c1)CC[C@@H]1[C@@H]2CC[C@]2(C)C3C(=CC(COC(C)=O)C4C(=O)N(c5ccc(Cl)cc5)C(=O)C43)C[C@@H]12 (stereo not given in full) | 91.8% | 97.3% | 107% | 98.4% | 110% | 90.7% | 89.9% | 110% | 111% | 118% |
| N#CC1=C(N)Oc2c(sc3c(F)cccc23)C1c1ccc([N+](=O)[O-])cc1 (stereo not given) | -4.82% (active) | 3.23% (active) | -24.2% (active) | -33.4% (active) | -26.8% (active) | -47.5% (active) | -26.3% (active) | 4.46% (active) | -18.6% (active) | -41.7% (active) |
| O=S(=O)(Nc1cc(F)cc(F)c1)c1ccc(-c2cnc(C3CC3)o2)cc1 | 63.7% | 48.2% | 63.2% | 40.9% | 25.3% | 42.5% | 7.85% (active) | 46.7% | 35.5% | 40.1% |
| CCCCn1c(NC(C)=O)c(S(=O)(=O)c2ccccc2)c2nc3ccccc3nc21 | 94% | 92.5% | 105% | 173% | 110% | 4.95% (active) | 94.9% | 97.1% | 105% | 127% |
| CCN(CC)CCn1c2ccc(OC)cc2c2sc3cc(O)ccc3c(=O)c21 | 23.9% | 112% | 34.2% | 34.4% | 8.17% (active) | 61.8% | 42.2% | 17.9% | 26.1% | 23% |
| CCOC(=O)C1=C(c2ccccc2)N=C2N(c3ccccc3)N=C(C(C)=O)N2C1c1ccc(F)cc1 (stereo not given) | 105% | 97.7% | 99.2% | 98.6% | 100% | 93.3% | 97.3% | 101% | 99.6% | 113% |
| Cn1cc(-c2csc(-c3cn(CCCN4CCOCC4)c4ccc(F)cc34)n2)c2cccnc21 | 63.7% | 51.9% | 79% | 71.7% | 41% | 40.8% | 49.5% | 66.1% | 57.4% | 51.3% |
| CN1C(=O)N2CN3CCCN(C3)CN3C(=S)NC1C23 (stereo not given) | 103% | 99.6% | 105% | 104% | 105% | 98.7% | 95% | 87% | 102% | 117% |
| COC(=O)Cn1c2c(c3c(OC)cccc31)C(=O)c1ccccc1-2 | 91.2% | 91.4% | 113% | 87% | 112% | 70.3% | 101% | 100% | 86.6% | 104% |
| CN1c2ccccc2S(=O)(=O)n2c(SCC(=O)Nc3nc4ccc(F)cc4s3)nnc21 | 97.4% | 113% | 93.1% | 103% | 103% | 84.7% | 72.2% | 82.8% | 112% | 114% |
| COC(=O)c1ccc2c(c1)c1c(C)c3cnccc3c(C)c1n2C | -47.1% (active) | -41.1% (active) | -14% (active) | -24.7% (active) | -32.4% (active) | -16.6% (active) | -65.1% (active) | -17% (active) | -63.4% (active) | -39.9% (active) |
| CCOC(=O)c1c(C)nc2c(c1N)C(=O)C(=O)N2Cc1ccc(OC)cc1 | 59.6% | 90.8% | 99.5% | 40.1% | 101% | 39.6% | 41.3% | 88% | 39.7% | 123% |
| N=C(N)c1ccc(-c2ccc(-c3cc(Cl)cc(Cl)c3)s2)s1 | -49.5% (active) | 90.8% | -44.7% (active) | -28.3% (active) | -33.9% (active) | 50.2% | -70.6% (active) | -52.8% (active) | -74.5% (active) | -75.4% (active) |
| Cc1[nH]c(C(=O)Nc2ccccc2OC2CCN(CCN3CCOCC3)CC2)c(Cl)c1Cl | 97.6% | 79.6% | 99.9% | 89.9% | 108% | 70.9% | 47.6% | 99% | 57.5% | 102% |
| ClCCn1cnc2c(SCc3ccccc3)ncnc21 | 72.4% | 65.4% | 75.3% | 66.6% | 12.2% | 63.7% | 65.8% | 40% | 64.8% | 52.4% |
| CCSc1ccnc(N)n1 | 120% | 101% | 106% | 94% | 113% | 98% | 105% | 118% | 98.3% | 125% |
| COc1cc(C[C@H]2COc3cc(O)cc(O)c3C2=O)ccc1O | 49.8% | 101% | 69.7% | 35.4% | 18.6% | 30.9% | 17.2% | 46% | 25.6% | 106% |
| CN(C)CCCNC(=O)c1cncnc1Nc1ccc2c(ccn2Cc2cccc(F)c2)c1 | 95.6% | 99.4% | 98.6% | 99.9% | 95.5% | 78.3% | 98.2% | 84.9% | 79.5% | 84.6% |
| CCOC(=O)c1[nH]cc2c1CCc1sc(Nc3ccccn3)nc1-2 | 66.7% | 57.2% | 96% | 92.3% | 85.9% | 56.3% | 66.2% | 70.2% | 98.7% | 93.7% |
| CCOc1ccc(NC(=O)Nc2ccc(OCC)cc2)cc1 | 106% | 104% | 104% | 98.2% | 106% | 106% | 103% | 95.9% | 108% | 104% |
| N#Cc1c(-c2ccc(Cl)cc2)nc(NN=Cc2ccc[nH]2)nc1N1CCOCC1 | 92.4% | 61.8% | 95.4% | 41.6% | 36.7% | 68.9% | 8.32% (active) | 54.4% | 23.9% | 81.6% |
| CC(=O)c1ccc(-n2cc(CN3CCN(c4cc5c(cc4F)c(=O)c(C(=O)O)cn5C4CC4)CC3)nn2)cc1 | 83.5% | 69.6% | 89.2% | 78.7% | 91.2% | 79.9% | 89.2% | 89.8% | 87.9% | 110% |
| O=c1cc(-c2ccccc2)nc(SCc2nc3cc(Cl)c(Cl)cc3[nH]2)[nH]1 | 90.9% | 101% | 90.7% | 93.2% | 111% | 104% | 85.3% | 114% | 96.7% | 108% |
